Lassa entry inh: Lassa virus entry inhibition; Lassa virus pseudotype entry inhibition, cell reporter; Potency, µM (titrated, usually from 37.9 µM), inactives show top-dose activity change, negative = inhibition, usual class: inhibitors; actives 1.2% (n = 300,000); AID 540256; calls by dose curve; tested in HEK293 cells; further: potency means the concentration at half of the fitted maximal effect; nearly all actives have a fitted effect of over 50% in size
Marburg entry inh: Marburg virus entry inhibition; Marburg virus pseudotyped entry inhibition, cell reporter; Potency, µM (highest dose often 37.8 µM), for the others: at the top dose activity change, negative = inhibition, most hits filed as inhibitors; actives 1.8% (n = 300,000); calls by dose curve; tested in HEK293 cells; further: potency means the concentration at half of the fitted maximal effect
FMDV antiviral: blocks foot and mouth disease virus; FMDV antiviral cell-based qHTS; Potency, µM (top dose mostly 57.9 µM), without a hit: at the highest dose activity change, negative = inhibition, hits mostly inhibitors; actives 1.2% (n = 410,000); AID 1159524; calls by dose curve; tested in HEK293T cells; further: read-out not given here; potency means the concentration at half of the fitted maximal effect; nearly all actives have a fitted effect of over 45% in size
HCMV antiviral: blocks human cytomegalovirus replication | HFF cells, HCMV-luciferase reporter, 72 h; hits give low values | activity change, negative = inhibition, % at 57.5 µM | actives 4.5% (n = 410,000) | AID 1259415; in the data active means activity change below about -60%; inconclusive means no clear call, values can overlap the other calls; inactive means above about -39%
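HFF cells seeded 16 h at 37C, treated with compounds, infected with luciferase-reporter HCMV at MOI 1 PFU/cell; luciferase read at 72 h post infection, normalized to buffer-only and Salinomycin controls.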
* = called active by the depositor; ? = inconclusive; / = no result given; ! = a repeat was not active; [ ] = dose if it differs, or a comment. The list is not random: actives were taken first. Their share in the collection is about 6.2%. On the % scale 0 is the no-effect control and ±100 the full control effect.

SMILES	Lassa entry inh	Marburg entry inh	FMDV antiviral	HCMV antiviral
Cc1nc2ccc(Cl)cc2n1C	/	/	0%	-14
Cc1ccccc1C(=O)NC1CCN(CC(=O)Nc2c(C)cccc2C)CC1	-2%	-8%	?	13
COc1ccc(C2C3=C(CC(C)(C)CC3=O)Oc3ncn(Cc4ccco4)c(=N)c32)cc1 (stereo unspecified)	?	?	28µM*	9
COc1ccc(F)c(CN(C)CC2CCCN(CCc3ccc(F)cc3)C2)c1 (stereo unspecified)	?	11µM*	-16%	-15
O=C(Cc1ccc(F)cc1)Nc1nccs1	/	/	31%	3
Cc1ccc(C)c(Sc2ccc(NC(=O)CCN3C(=O)NC4(CCCC4)C3=O)cc2)c1	/	/	?	-7
CN(C)c1ccc(C=Nc2ccccc2C(N)=O)cc1	?	15µM*	-37%	44
CCCCC[C@H](O)C=C[C@H]1[C@H](O)CC(=O)[C@H]1CCCCCCC(=O)O	/	/	-14%	/
COc1ccc(CN2C3CCCC2CC(NC(=O)Nc2cccc(C)c2)C3)cc1 (stereo unspecified)	?	4.6µM*	-8%	9
CC(CC(=O)Nc1cc(S(=O)(=O)N2CCOCC2)ccc1OCC(F)(F)F)c1ccccc1 (stereo unspecified)	/	/	-1%	4
N#Cc1ccccc1N/C=C/C(=O)c1ccc(Cl)cc1	13µM*	?	-25%	82
C/C(=N\NC(=O)c1cc(-c2cccnc2)nc2ccccc12)c1ccccc1O	?	10µM*	30%	-102*
O=S(=O)(c1cccc2c(Cl)cccc12)N1CCCNCC1	-9%	8.9µM*!	0%	/
C/C(=N\OC(=O)c1c(-c2c(F)cccc2Cl)noc1C)c1nccs1	-7%[46.1 µM]	-23%[46.1 µM]	-2%	18
CCc1ccc2oc(-c3cc(N=Cc4cccc(OC)c4O)ccc3O)nc2c1	6.5µM*	?	-43%	/
CCOc1ccc(CCNC(=O)c2cccc(N3CCCC3=O)c2)cc1OCC	-10%	-13%	-2%	-79*
O=c1c2ccccc2c(-c2ccc(O)cc2)nn1-c1cccc(C(F)(F)F)c1	?	?	40µM*	?
NC(N)=Nc1cc2ccccc2c2ccccc12	/	/	/	-83*
CN1CCN(CC(O)COC(c2ccc(Cl)cc2)c2ccc(Cl)cc2)CC1 (stereo unspecified)	/	/	-19%	-80*
COc1ccc(C(=O)NNC(=S)NC(=O)c2ccc(OC)cc2)cc1	/	/	-11%	-92*
CC(=O)c1c(C)[nH]c(C(=O)OCc2cccc(Cl)c2)c1C	?	?	-17%	41
COC(=O)c1sccc1NC(=O)c1cc(-c2cc(C)ccc2C)nc2ccccc12	-2%	-29%	-4%	76
Cc1cc(C)n2c(=O)c3ccc(Cl)cc3nc2c1C#N	12%	24%[46.1 µM]	31%	31
CC(C)c1ccc(/C=N/NC(=O)c2ccccn2)cc1	?	5µM*	13µM*	69
COc1ccccc1N(C)S(=O)(=O)c1ccc(C(=O)NC(C)(C)C)cc1	?	?	-7%	5
SMILES	Lassa entry inh	Marburg entry inh	FMDV antiviral	HCMV antiviral
Cc1ccc(Cl)cc1NC(=O)CCn1c(=O)c2cccn2c2cccnc21	?	/	-4%	?
CCOCC(=O)N1CCN(c2cccc(Cl)c2)CC1	9%	?	-6%	?
CCC(=NCc1ccc2c(c1)OCO2)c1c(O)n(C2CCCCC2)c(=O)[nH]c1=O	13µM*	?	?	?
CCCCN(CC)CCCNC(=O)c1c(C)oc2ncnc(N3CCOCC3)c12	21%[46.1 µM]	/	-5%	-66*
CCN(CC)CCCNc1oc(-c2cccc(Cl)c2)nc1C#N	-2%	16µM*	-14%	8
CCCCn1c(NCc2ccccc2NS(=O)(=O)c2ccc(C)cc2)nc2ccccc21	?	11µM*	-12%	-23
Cn1c(CCCCCN)nc2ccccc21	15%	-21%[46.1 µM]	29%	11
CSC1(SC2=NCCN2)SC2(NCCN2)S1	10%	10µM*	-10%	?
Nc1nccc(C#Cc2cncnc2Nc2ccc(OCc3cccc(F)c3)c(Cl)c2)n1	18µM*	/	/	/
COc1cccc(N(C(=O)c2cccs2)c2nc3ccccc3s2)c1	?	-11%	23%	-101*
Cc1ccccc1CCNC(=O)c1ccc2c(c1)c(C)c(C)n2C	28%[46.1 µM]	/	57%	?
Cc1[nH]nc2c1C(c1ccccn1)N(c1ccc(Br)cc1)C2=O (stereo unspecified)	16%	15%	-20%	-66*
C=CCn1c(SCC(=O)Nc2cccnc2Cl)nnc1-c1ccc(Cl)cc1	-30%	0%	?	-37
O=C(Cc1ccc(Cl)cc1)N/N=C/c1ccncc1	9%[46.1 µM]	-22%[46.1 µM]	11%	-14
O=C(NCCCN1CCOCC1)c1ccc(CSCc2cccc(Cl)c2)o1	?	?	-22%	-24
Cn1ncn2c(=O)c3c(nc12)-c1ccccc1CC31CCCC1	-16%	-18%[46.1 µM]	-12%	-40
COc1cccc(OCc2cc(/C=N/Nc3ccc(C(=O)O)cc3)ccc2OC)c1	/	-2%	0.89µM*	9
COc1ccc(-n2c(SCC(=O)N3CCOCC3)nc3ccccc3c2=O)cc1	0%	4%	?	?
CCn1nc(C)cc1-c1nnc(SCC(=O)Nc2ccccc2)n1CCCOC	1%	-7%[14.2 µM]	-3%	-9
C/C(=N\NC(=O)c1cc(C2CC2)nc2ccccc12)c1ccc(C)s1	1%	?	8%	-4
Cc1ccc(C)c(Nc2cc(C(=O)NCCCN(C)C3CCCCC3)c3ccccc3n2)c1	-17%[46.1 µM]	?	-9%	?
C=CCSCC(N)C(=O)O (stereo unspecified)	/	/	6%	/
Cc1ccc(C)c(S(=O)(=O)N2CCN(C(=O)CCNS(=O)(=O)c3ccc(C)c(C)c3)CC2)c1	?	?	0%	-30
CN(C(=O)CSc1nc(-c2ccccc2)c(-c2ccccc2)o1)C1CCS(=O)(=O)C1 (stereo unspecified)	-13%	-15%	-28%	-64*
O=C(N/N=C/c1ccc(F)cc1)c1cc(-c2ccc3c(c2)OCO3)n[nH]1	8.9µM*	1%[46.1 µM]	-6%	46
SMILES	Lassa entry inh	Marburg entry inh	FMDV antiviral	HCMV antiviral
CCCCN(C)Cc1cc(=O)oc2ccc3ccccc3c12	/	/	-19%	38
Fc1cccc(CCN2CCNC[C@@H]2CC2CCCCC2)c1	/	/	-1%	6
O=C(COC(=O)c1ccc(S(=O)(=O)NCc2ccco2)cc1)NC1CCCCCC1	3%	1%	-4%	9
Cc1ccc(-n2c(C)nc3c(cnn3-c3ccccc3Cl)c2=O)cc1C	8%	-4%	-18%	-20
COC(=O)CC1=C(C(=O)OC)[C@H](c2cccc(OCC(N)=O)c2)C(C#N)=C(N)O1	/	-30%	/	/
CCNC(=S)Nc1ccc(C)c(S(=O)(=O)Nc2ccccc2OC)c1	10%	-25%[46.1 µM]	44%	15
O=C(O)c1ccc(N=NNc2cccc([N+](=O)[O-])c2)cc1	?	?	-19%	61
O=C(c1ccco1)N1N=C2CCCCCC2C1(O)C(F)(F)F (stereo unspecified)	8%[46.1 µM]	-14%[46.1 µM]	?	-66*
Cc1ccc2nc(-c3ccc(NS(=O)(=O)c4ccc(F)cc4)cc3)sc2c1	?	?	54%	-94*
COc1ccc(NS(=O)(=O)c2ccc3c(c2)OCCO3)cc1OC	-14%[46.1 µM]	?	3%	-75*
